# Measured values: PubChem BioAssay (NCATS)
# Results filed as inconclusive are left out. Entries that show only a call come without a potency. Unmarked numbers belong to inactive results. Calls of active or inactive are those of the source. Unless noted, the call rests on the fitted dose curve; in most records, active means well fitted curve in the direction sought with a large enough effect; inconclusive means small, poorly fitted or top-dose-only effect, or another doubt; inactive means no such curve, though single readings can be large; an effect the other way counts as inactive or inconclusive. Where a SMILES comes first, the peptide text is derived from it. Bridges are numbered along the chain shown (N, C = ends). [ ]: non-standard residue; d: D form. hArg = N=C(N)NCCCC[C@H](N)C(=O)O; Mpa = O=C(O)CCS
# How the values were obtained:
# [1] = molecular target: Cytochrome P450 2C9 (Homo sapiens) (UniProt P11712); assay: Cytochrome P450 family 2 subfamily C member 9 (CYP2C9) small molecule antagonists: luciferase biochemical (cell-free) qHTS assay (AID 1645842; active means well fitted curve in the direction sought with a large enough effect in the repeat runs; an effect the other way counts as inactive or inconclusive; further: nearly all actives have a fitted effect of over 55% in size; further: potency means the concentration at half of the fitted maximal effect; on activity change, negative = inhibition: series mostly up to about 57 µM)
# Procedure, shortened: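 P450-Glo CYP2C9 system: proluciferin substrate with enzyme in mix containing 0.4% BSA, 10 min at room temperature, then NADPH regeneration solution added and incubated 1 h at 37C. Detection reagent stopped reaction; luminescence read after 20 min as RLU.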
# [2] = Primary qHTS for inhibitors of nuclear receptor binding SET domain protein 2 (NSD2) in an isogenic RCH-ACV NSD2 p.E1099K mutant (9B) (AID 1645876); further: nearly all actives have a fitted effect of over 70% in size
# [3] = Primary qHTS for inhibitors of nuclear receptor binding SET domain protein 2 (NSD2) in an RCH-ACV wild type WT cells (2C) (AID 1645877); further: nearly all actives have a fitted effect of over 70% in size
# [4] = molecular target: N-terminal Xaa-Pro-Lys N-methyltransferase 1 (Homo sapiens) (UniProt Q9BV86); assay: Confirmatory qHTS for Inhibitors of N-terminal methyltransferase 1 (NTMT1): MTaseGlo Assay (AID 1645874); further: nearly all actives have a fitted effect of over 65% in size; further: potency means the concentration at half of the fitted maximal effect;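 on activity change, negative = inhibition: luminescence from SAH made as NTMT1 methylates SPKRIA peptide using SAM; series mostly up to about 100 µM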
# Procedure, shortened: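 SPKRIA peptide at 1 uM was methylated by 125 nM NTMT1 using 100 uM SAM over 30 min at room temperature, following a 15 min compound preincubation. Product SAH was detected luminescently.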
# Chain of Cytochrome P450 2C9 (Homo sapiens) (P11712 whole entry, looked up): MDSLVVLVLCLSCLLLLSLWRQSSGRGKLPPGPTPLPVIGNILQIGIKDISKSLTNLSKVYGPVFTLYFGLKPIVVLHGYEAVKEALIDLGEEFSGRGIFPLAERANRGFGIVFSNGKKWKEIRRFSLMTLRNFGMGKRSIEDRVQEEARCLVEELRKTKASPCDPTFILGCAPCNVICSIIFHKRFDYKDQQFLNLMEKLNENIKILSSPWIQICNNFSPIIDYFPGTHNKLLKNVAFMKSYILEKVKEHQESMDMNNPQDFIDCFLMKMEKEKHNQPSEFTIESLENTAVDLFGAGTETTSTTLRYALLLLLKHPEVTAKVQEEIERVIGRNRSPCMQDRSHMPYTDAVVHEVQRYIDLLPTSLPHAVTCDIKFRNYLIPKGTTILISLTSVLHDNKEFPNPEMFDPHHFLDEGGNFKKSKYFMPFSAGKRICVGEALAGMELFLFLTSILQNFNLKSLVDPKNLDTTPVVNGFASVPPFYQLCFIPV
# Chain of N-terminal Xaa-Pro-Lys N-methyltransferase 1 (Homo sapiens) (Q9BV86 whole entry, looked up): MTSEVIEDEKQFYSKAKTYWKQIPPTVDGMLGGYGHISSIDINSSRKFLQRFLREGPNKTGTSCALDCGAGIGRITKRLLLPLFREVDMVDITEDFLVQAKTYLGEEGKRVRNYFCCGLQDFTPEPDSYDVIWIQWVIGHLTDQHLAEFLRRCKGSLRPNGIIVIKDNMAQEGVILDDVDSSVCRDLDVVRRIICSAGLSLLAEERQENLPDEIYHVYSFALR
compound,measurement,setting,value
O=C(O)CCC(=O)O,Potency,[1],inactive
CCOc1ccccc1O[C@H](c1ccccc1)[C@H]1CNCCO1,Potency,[1],inactive
COc1ccc(O)cc1,Potency,[1],inactive
Cc1[nH]c(C)c(Cl)c(=O)c1Cl,Potency,[1],inactive
same,Potency,[2],inactive
same,Potency,[3],inactive
O=C(NCC(O)CO)c1c(I)c(C(=O)NCC(O)CO)c(I)c(N(CCO)C(=O)CO)c1I (configuration not stated),Potency,[1],inactive
same,Potency,[2],inactive
FC(F)(F)C(Cl)Br (configuration not stated),Potency,[1],inactive
same,Potency,[2],inactive
same,Potency,[3],inactive
CCCCCCCCCCCCCCCCN,Potency,[1],inactive
Cn1c(=O)c2c(ncn2CCO)n(C)c1=O,Potency,[1],inactive
same,Potency,[2],inactive
CCN(CC)CCc1nc(-c2ccccc2)no1,Potency,[1],inactive
same,Potency,[2],inactive
same,Potency,[3],inactive
Cc1cc(=O)[nH]c(=S)[nH]1,Potency,[1],inactive
CC(=O)N1C[C@H](O)C[C@H]1C(=O)O,Potency,[1],inactive
CC1(c2ccccc2)OC(C(=O)O)=CC1=O (configuration not stated),Potency,[1],inactive
O=c1[nH]c2cc(C(F)(F)F)c(N3CCOCC3)cc2n(CP(=O)(O)O)c1=O,Potency,[1],inactive
O=C(/C=C/c1ccc(O)c(O)c1)O[C@@H]1C[C@@](OC(=O)/C=C/c2ccc(O)c(O)c2)(C(=O)O)C[C@@H](O)[C@@H]1O,Potency,[1],inactive
CCCCCCCCCCCCCCCCC(C(=O)O)C(O)(CC(=O)O)C(=O)O (configuration not stated),Potency,[1],inactive
same,Potency,[4],17 µM (active)
CNc1c2c(nn1C)CCCC2,Potency,[1],inactive
NNc1nnc(NN)c2ccccc12,Potency,[1],inactive
Cc1c(NC(C)C)c(=O)n(-c2ccccc2)n1C,Potency,[1],inactive
same,Potency,[2],inactive
same,Potency,[3],inactive
O=c1[nH]cnc2nc[nH]c12,Potency,[1],inactive
same,Potency,[4],inactive
same,Potency,[2],inactive
same,Potency,[3],inactive
COC(=O)c1cccnc1,Potency,[1],inactive
same,Potency,[2],inactive
NC(=O)[C@@H]1CSSCCC(=O)N[C@@H](CCCCN=C(N)N)C(=O)NCC(=O)N[C@@H](CC(=O)O)C(=O)N[C@@H](Cc2c[nH]c3ccccc23)C(=O)N2CCC[C@H]2C(=O)N1 ([Mpa][hArg]GDWPC-NH2; disulfide 1-7),Potency,[1],inactive
NC(=O)NS(=O)(=O)c1ccc(N)cc1,Potency,[1],inactive
CCN1CC(CCN2CCOCC2)C(c2ccccc2)(c2ccccc2)C1=O (configuration not stated),Potency,[1],inactive
NNC(=O)CP(=O)(c1ccccc1)c1ccccc1,Potency,[1],15.5 µM (active)
Cc1c(NC(=O)c2cccnc2)c(=O)n(-c2ccccc2)n1C,Potency,[1],inactive
Cn1cc(C(=O)[C@@H]2CCc3nc[nH]c3C2)c2ccccc21,Potency,[1],inactive
OC[C@@H](O)[C@@H](O)[C@H](O)[C@H](O)CO,Potency,[1],inactive
O=C(O)CNC(=O)c1ccccc1I,Potency,[1],inactive
O=C(NCN1CCOCC1)c1cnccn1,Potency,[1],inactive
same,Potency,[2],inactive
O=C(O)Cn1c(C(=O)Nc2nc(-c3ccccc3Cl)cs2)cc2ccccc21,Potency,[1],inactive
same,Potency,[2],inactive
O=C(O)Cc1cn(-c2ccccc2)nc1-c1ccc(Cl)cc1,Potency,[1],4.36 µM (active)
O=C(O)c1ccc[n+]([O-])c1,Potency,[1],inactive
COCC(=O)Nc1c(I)c(C(=O)NCC(O)CO)c(I)c(C(=O)N(C)CC(O)CO)c1I (configuration not stated),Potency,[1],inactive
same,Potency,[2],inactive
same,Potency,[3],inactive
NC(=O)c1ccc([N+](=O)[O-])cc1Cl,Potency,[1],inactive
CC1(C)S[C@@H]2[C@H](NC(=O)C(C(=O)O)c3ccccc3)C(=O)N2[C@H]1C(=O)O (some centres not stated),Potency,[1],inactive
same,Potency,[2],inactive
CC(=O)SC[C@@H](Cc1ccccc1)C(=O)NCC(=O)OCc1ccccc1,Potency,[1],1.23 µM (active)
CC(C)CCCC(C)CCCC(C)CCCCC(C)CCCC(C)CCCC(C)C (configuration not stated),Potency,[1],inactive
same,Potency,[2],inactive
same,Potency,[3],inactive
NCC1CCC(C(=O)Oc2ccc(CCC(=O)O)cc2)CC1 (configuration not stated),Potency,[1],inactive
same,Potency,[2],inactive
same,Potency,[3],inactive
CC(C)(C)NCC(O)COc1cccc2c1CCC(=O)N2 (configuration not stated),Potency,[1],inactive
same,Potency,[2],inactive
same,Potency,[3],inactive
CC(C)c1cc2c(cc1S(=O)(=O)O)[C@@]1(C)CCC[C@@](C)(C(=O)O)[C@@H]1CC2,Potency,[1],inactive
same,Potency,[2],inactive
same,Potency,[3],inactive
C[C@]1(Cn2ccnn2)[C@H](C(=O)O)N2C(=O)C[C@H]2S1(=O)=O,Potency,[1],inactive
same,Potency,[2],inactive
same,Potency,[3],inactive
COc1nccnc1NS(=O)(=O)c1ccc(N)cc1,Potency,[1],inactive
same,Potency,[2],inactive
same,Potency,[3],inactive
COC(=O)c1ccccc1C(=O)c1ccc(OCCN2CCCCC2)cc1,Potency,[1],inactive
same,Potency,[2],inactive
same,Potency,[3],inactive
Cc1ccccc1N=Nc1ccc(N=Nc2c(O)ccc3ccccc23)c(C)c1,Potency,[1],inactive
same,Potency,[2],inactive
same,Potency,[3],inactive
O=C1c2ccccc2C(=O)C1c1ccc(Br)cc1,Potency,[1],2.19 µM (active)
same,Potency,[2],inactive
same,Potency,[3],inactive
C[n+]1ccccc1/C=N/O,Potency,[1],inactive
same,Potency,[2],inactive
same,Potency,[3],inactive
CC(=O)N(CC(O)CN(C(C)=O)c1c(I)c(C(=O)NCC(O)CO)c(I)c(C(=O)NCC(O)CO)c1I)c1c(I)c(C(=O)NCC(O)CO)c(I)c(C(=O)NCC(O)CO)c1I (configuration not stated),Potency,[1],inactive
same,Potency,[2],inactive
same,Potency,[3],inactive
CCCC(O)C(CC)CO (configuration not stated),Potency,[1],inactive
same,Potency,[2],inactive
same,Potency,[3],inactive
Cc1cc(C)c(NC(=O)CN(CC(=O)O)CC(=O)O)c(C)c1Br,Potency,[1],inactive
same,Potency,[2],inactive
same,Potency,[3],inactive
Nc1ccc(S(=O)(=O)c2ccc(N)cc2)cc1,Potency,[1],inactive
same,Potency,[2],inactive
same,Potency,[3],inactive
CCCCCCCCCCOc1cc2c(=O)c(C(=O)OCC)c[nH]c2cc1OCC,"activity change, negative = inhibition",[1],5.88% [at 4.83 µM]
same,outcome,[2],inactive [at 4.96 µM]
same,"activity change, negative = cell killing",[3],4.45% [at 4.96 µM]
CC(C(=O)O)c1ccc2c(c1)Cc1cccnc1O2 (configuration not stated),Potency,[1],inactive
same,Potency,[2],inactive
same,Potency,[3],inactive
CC(CSC(=O)c1ccccc1)C(=O)N1C[C@@H](Sc2ccccc2)C[C@H]1C(=O)O (some centres not stated),Potency,[1],inactive
same,Potency,[2],inactive
same,Potency,[3],inactive
Nc1c2c(nc3c1CCC3)CCCC2,Potency,[1],inactive
same,Potency,[2],inactive
same,Potency,[3],inactive
Cc1c(C)c2c(c(C)c1OC(=O)c1cccnc1)CC[C@@](C)(CCC[C@H](C)CCC[C@H](C)CCCC(C)C)O2,Potency,[1],inactive
same,Potency,[2],inactive
same,Potency,[3],inactive
CNCc1ccccc1,Potency,[1],inactive
same,Potency,[2],inactive
same,Potency,[3],inactive
Cc1cc(C)nc(NS(=O)(=O)c2ccc(N)cc2)n1,Potency,[1],inactive
same,Potency,[2],inactive
same,Potency,[3],inactive
C[C@@H]1O[C@@H](OC[C@H]2O[C@@H](Oc3c(-c4ccc(O)c(O)c4)oc4cc(O)cc(O)c4c3=O)[C@H](O)[C@@H](O)[C@@H]2O)[C@H](O)[C@H](O)[C@H]1O,Potency,[1],inactive
same,Potency,[2],inactive
same,Potency,[3],inactive
